# From PubChem BioAssay AID1508600 (Functional Genomics Laboratory (NCATS/FGL), 2020)
# About 3,700 (7%) of roughly 53,000 sequences were called active.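 The calls were made as follows: active = gene knockdowns whose robust z-score for IL-1 alpha signal is at least 2 or at most -2, so actives lie on both sides; inactive = the rest.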 Shown is part of a subset that was picked to be rich in actives.
# Assay: Components of the Cytosolic LPS Sensing Pathway: Gene Identification via Genome-wide siRNA Screen;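 also: robust z of the log signal after scaling to non-targeting control siRNA wells of the plate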
# Settings: RAW264.7 macrophages, IL-1a HTRF, actives lie on both sides, screened at 100 nM (by protocol), cells primed 5 h with Pam3CSK4 first
# Method in brief: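 Three distinct siRNAs per gene were tested singly at 100 nM in RAW264.7 macrophages. Following Pam3CSK4 priming and 24 hour LipidA transfection, IL-1a secretion was read by HTRF.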
row,Sequence,z-score
1,CCACUCCCAUAAGGGCUAUTT against Smo,-0.144 (inactive)
2,GGAGAAAGUUUUGGAAAAATT against Slc24a5,-0.622 (inactive)
3,GGCUCUCAUCCAUCUCCUUTT against Olfr715,-1.79 (inactive)
4,GGCAGCUAAGUACGUUCAUTT against Gba,0.177 (inactive)
5,CCCGAGAUGUAUCAUCUAATT against Krcc1,-0.31 (inactive)
6,GGGAUUCGGUGAAGAUUUGTT against Nfe2l1,-0.736 (inactive)
7,GCUCUAGGCCAGAUGUUACTT against Slc13a3,-0.476 (inactive)
8,CCUUUACGUUUCUGUGUCUTT against Slc37a4,-1.19 (inactive)
9,GCGGCAGUAAAUUGUGAGGTT against Grin3b,1.4 (inactive)
10,GCCAAACUGCGUCUGAAUGTT against Rras,0.62 (inactive)
11,GGAUCAUUUGAAAUUGCUGTT against Dmac2l,2.88 (active)
12,CCUUACCAAUGUUCAUUUATT against Skint7,-0.32 (inactive)
13,GCGAAUCAGCACUUAUGGATT against Cd2ap,2.65 (active)
14,GGUGUGGAGUAUGUAUGCUTT against Aplp1,-1.11 (inactive)
15,GCUAAAAAUGGUUGUGUGATT against Six3os1,-1.62 (inactive)
16,GCCACUACUAAUAGCAUGUTT against 5330438I03Rik,-1.68 (inactive)
17,GGGAACCGCUUAUAUGUCCTT against Tbx21,-0.195 (inactive)
18,GGCUAUACCCUGAAAUAUUTT against Slitrk4,-0.00892 (inactive)
19,GCAUUCAUACAUGUAACAGTT against Wdr70,0.336 (inactive)
20,GCAUACCGGAUAAACUGAATT against Apoc1,-0.916 (inactive)
21,GACCACACUCAUCCAGGCUTT against Gtpbp6,0.817 (inactive)
22,CGGCAAAUUCGUGAAAAGGTT against Olfr575,0.118 (inactive)

row,Sequence,z-score
1,GGCUGUUUUCUAUCCUAGGTT against Cd207,-2.82 (active)
2,GCAAAUGAAUCAUGGGUGGTT against Rnf141,0.116 (inactive)
3,CCCACUGAUGCUAUUUCUATT against Rad1,-2.57 (active)
4,GGAACUUCCUGUUCAGAAATT against Eci3,0.881 (inactive)
5,GGUUCAAAUGUUCUCCAUATT against 9530080O11Rik,2.55 (active)
6,GGAGACUGUGAUUGAGAUGTT against Rnf181,-0.401 (inactive)
7,GGAUGCCUAUCACAAGCAGTT against Pacsin1,-0.478 (inactive)
8,GGAAGUGGUGGCCAUCAAGTT against Stk25,1.08 (inactive)
9,GAUCAAAGCGGCGUACUACTT against Dnajc30,0.738 (inactive)
10,GGCCCUUUGAGUCGUUCCUTT against Batf3,2.6 (active)
11,GCCGAGCUUUUGUGAGUAUTT against Rhobtb2,0.247 (inactive)
12,GGAUCCUGUCCACAAGCACTT against Astn1,0.519 (inactive)
13,CCCAAUUUGGAGCUAUCAGTT against Cwh43,-0.89 (inactive)
14,GCCACUGUGUGGAAUAAAUTT against Cblif,0.727 (inactive)
15,GCGACUUCGCUAUAUCAAGTT against Samhd1,1.65 (inactive)
16,GCGAAUCUCCUCCUAGUGATT against Arhgap28,-0.0218 (inactive)
17,GGAAGCUGUCCAAAAUGAGTT against Hnf4a,2.55 (active)
18,CCAAUGGAACAUUAAGUGATT against Psma1,-0.485 (inactive)
19,GCCAGCAACCCUCUUCGUUTT against Foxo6,0.142 (inactive)
20,GGUAGACGGAAUCUAUUUATT against Kcnj15,-1.31 (inactive)
21,GGUCUGCUAUGAAAUUAUGTT against Tmem14c,-0.537 (inactive)
22,GCUGCGUAGAACCAUAUGCTT against Cst9,-0.802 (inactive)

row,Sequence,z-score
1,GGACAACGUAGCCUUCGUUTT against Ncln,-0.562 (inactive)
2,CGAUUCUUUAGGAACUUUGTT against Pak7,-0.0771 (inactive)
3,GACUGAACAGAUCUACUCUTT against Klra7,-0.413 (inactive)
4,CGUACUGGUACGGAAGCGUTT against Adck1,0.279 (inactive)
5,GGUGAGCUUGGUUUCUAAATT against Gdf15,2.28 (active)
6,GGACAAACGGGAAAAGAAGTT against Sprr2d,-2.04 (active)
7,GGCCACUUCGUGUUCUUUUTT against Hoxa10,2.08 (active)
8,GGACACUAUACAAAUUUCGTT against Fank1,-0.109 (inactive)
9,GGUUUUGCCUCCCAUAGUATT against Ssty1,0.112 (inactive)
10,GGGCCAAAUUUGAAUCCCUTT against Rcan1,-2.09 (active)
11,GGGCUGCUCACAAUUUAUATT against Tmem135,1.17 (inactive)
12,CCUAUUAUAGGACAAAGUATT against Efhc2,-0.54 (inactive)
13,CGUUGAUGUGUAUUUAAACTT against Vopp1,0.704 (inactive)
14,UGACUUUUGGACACGAGGCTT against Trim15,-0.159 (inactive)
15,GGGCUCACUCUGUCUCUACTT against Rpp25l,-0.378 (inactive)
16,GCUAUCACUUUUCAUUAGATT against G0s2,-0.902 (inactive)
17,GGAUUAGAGAAAUAGGGCUTT against Apol10a,-2.09 (active)
18,GCCCACGAGCCUCAUGGACTT against Sts,-0.805 (inactive)
19,GCCUUACAUGAGCCCAUGUTT against Olfr550,-1.96 (inactive)
20,GGAUCAAAGGAAGAAGGGCTT against Zbtb24,-0.00585 (inactive)
21,CGUAGUACCCAUGAAUUACTT against Adora2a,4.87 (active)
22,CCUCAUCGACAUAAUGAUUTT against Samhd1,-0.0182 (inactive)

row,Sequence,z-score
1,GGUGACUACUACAGGAAACTT against Hps1,2.3 (active)
2,CCCUUGCUUGCUAAGAUUUTT against Scyl3,-0.684 (inactive)
3,GGGUUGACCACUAUUUCUGTT against Olfr1338,-1.06 (inactive)
4,GCUAAUCUAUCCGUGUCCUTT against B3gnt3,-0.522 (inactive)
5,GGACUUGAACUGAAAAGUUTT against D830013H23Rik,1.01 (inactive)
6,GGAGCUAGAUAGGAAAAAATT against Vill,-1.44 (inactive)
7,GCCUUGGUACCAUAAUGCATT against Synm,0.224 (inactive)
8,UGGUCGGCUAGAUGAUGGATT against Wdr34,-0.7 (inactive)
9,GGCUUUUUGCUUCACUACUTT against Slco4c1,1.06 (inactive)
10,GGAGUUGAUUGAAAUCAUCTT against Atp5c1,0.466 (inactive)
11,GCAUACCAAUCACAGUCGATT against Dync2li1,-2.55 (active)
12,GGGCAAAAAAGGUCUAUUCTT against Rfpl4,0.44 (inactive)
13,GGCUCUGGGUGGUAUUCAUTT against Slc5a2,-0.637 (inactive)
14,GGAUUUCAAGGGAAUUUGATT against Wbp4,-0.271 (inactive)
15,GGUCAUCUUCCUUUUUGCUTT against Olfr1501,-1 (inactive)
16,GGACUAUGGCUCAGCACUCTT against Ttyh1,-0.394 (inactive)
17,GGGACUGGCACCAUUUGUUTT against Cetn4,-0.289 (inactive)
18,CCUGGCAGACGUGGAACAATT against Ppp1r13l,-0.102 (inactive)
19,CGCUGCCUAAACAAGAUUATT against Cacna1f,3.28 (active)
20,GGCACUCAAUGUCUUCUAUTT against Nbeal1,0.516 (inactive)
21,CCAUAGUUGAUGGAAGAUATT against Shld2,-0.847 (inactive)
22,GCCUGUGCCUUUUGAAUUCTT against Brox,-0.0201 (inactive)

row,Sequence,z-score
1,GCUUGAAUGGAGCGAAUCGTT against Chat,4.86 (active)
2,GCUGCACUUGAAAUCCGAGTT against Atg2b,1.49 (inactive)
3,GGUGCAGAGAAGUGUAACATT against Slc25a21,-1.6 (inactive)
4,GGUAAACAUUGCUACUUUGTT against Mpdz,0.935 (inactive)
5,GGAGAUUCUCCAUAACCUGTT against Rnf135,2.29 (active)
6,GGUCGAUGCAAAGAUGCUGTT against Smoc1,0.811 (inactive)
7,GGAAAAGAAAGCAAAGAGATT against Dach1,-1.15 (inactive)
8,GGACGGAGCUGUAAUUGCATT against Arhgef12,2.16 (active)
9,GCAGAGAUAAAUUGGAAAGTT against Art2b,0.292 (inactive)
10,CCCAAACUGAAUUAAGCAGTT against Spata7,-0.515 (inactive)
11,GGGACUCUAAAAACAAUGATT against Zkscan14,2.67 (active)
12,GCAUAUGGAGCAACUUGCUTT against Dsg1c,-1.17 (inactive)
13,GGUGACAGGUCAGAAAGUCTT against Tor1aip2,-2.78 (active)
14,GGCCUACCCAAUUCUUAACTT against Ces1g,-0.0881 (inactive)
15,GCUCUGCUCUUCUGAAGCATT against Dohh,-2.42 (active)
16,GGACUGACUGGAUUUUUCCTT against Adamts12,-0.102 (inactive)
17,CCUGAUGUAACUAUAAACATT against Adam32,-0.107 (inactive)
18,GGAGAGCUAGCCUUAAUAATT against Bspry,4.21 (active)
19,GGUUCUUUUUGCCACAGCCTT against Miga2,-2.31 (active)
